S2 tox: viability counter-screen for ATXN expression inhibitors; S2 cells (HEK-293 line with an ATXN2-luciferase reporter) viability, CellTiter-Fluor protease fluorescence, 24 h; 400,000 compounds, 0.49% hits; Potency, µM (series often up to 56.7 µM), usual class: cytotoxic; AID 651635; note: nearly all actives have a fitted effect of over 40% in size
TDP1 cell CPT: growth inhibition of DT40 Tdp1-/-;hTDP1 cells with camptothecin (screen for TDP1 inhibitors). chicken DT40 Tdp1-/-;hTDP1 cells + 20 nM CPT, ATP luminescence, 48 h. 420,000 compounds, 12% hits. Potency, µM (titrated, usually from 46.2 µM), without a hit: top-dose activity change, negative = growth inhibition, hits mostly inhibitors. AID 686979; note: % is set by controls: 0 for no effect and ±100 for the full control effect; nearly all actives have a fitted effect of over 55% in size
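Cell growth measured by CellTiter-Glo luminescence after a minimum 48 h, 37 C compound exposure with 20 nM CPT in Tdp1-knockout DT40 cells stably expressing hTDP1, seeded 400/well; qHTS titration format.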
TDP1 cell noCPT: qHTS for Inhibitors of human tyrosyl-DNA phosphodiesterase 1 (TDP1): qHTS in cells in absence of CPT | Potency, µM (highest dose often 46.2 µM), for the others: at the highest dose activity change, negative = growth inhibition, actives largely listed as inhibitors | 420,000 compounds, 15% hits | DT40 Tdp1-/- hTDP1 cells, no CPT, ATP luminescence, 48 h; note: % is set by controls: 0 for no effect and ±100 for the full control effect; nearly all actives have a fitted effect of over 55% in size
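A cellular qHTS used chicken DT40 cells lacking endogenous Tdp1 but carrying stably transfected human TDP1. Compounds were applied without camptothecin, and cell growth kinetics were judged by ATP-dependent luminescence after ≥48 hr.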
TGFb SMAD3 inh: inhibitors of TGF-b signaling | AID 588855 | HepG2 CAGA-GFP TGF-b/SMAD3 reporter, GFP fluorescence, 18 h; TGF-beta stimulated, 500 pg/mL final | Potency, µM (doses to about 46.1 µM), for inactives: at the highest dose activity, negative = inhibition, actives largely listed as inhibitors | 410,000 compounds, 1.2% hits; note: % is set by controls: 0 for no effect and ±100 for the full control effect; nearly all actives have a fitted effect of over 65% in size
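First, reporter cells (HEPG2 CAGA-GFP) rested 2 h at 37 degrees C. Next, compounds were pinned in and TGF-beta added to 500 pg/mL final. After 18 h, GFP was imaged per cell and summed per well.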
ATXN2 expr inh: inhibitors of ATXN2 expression; HEK-293 ATXN2-luciferase reporter, luminescence, 24 h; Potency, µM (doses to about 57 µM), for the others: at the highest dose activity change, negative = inhibition, hits mostly inhibitors; 360,000 compounds, 0.72% hits; AID 1745845; note: % is set by controls: 0 for no effect and ±100 for the full control effect; nearly all actives have a fitted effect of over 55% in size
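qHTS (up to 57 uM final) was run with 24 h compound exposure of reporter cells at 37 °C. Each well was multiplexed: SteadyGlo luminescence measured ATXN2-luciferase expression after a fluorogenic Gly-Phe-AFC viability readout (25 uM final).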
HepG2 tox: HepG2 cytotoxicity, counter-screen for TGF-b inhibitors. HepG2 CAGA-GFP viability, ATP luminescence, 18 h. Potency, µM (top dose mostly 46.1 µM), for the others: top-dose activity change, negative = cytotoxicity, most hits filed as cytotoxic. 410,000 compounds, 0.76% hits
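CellTiter-Glo luminescence gave cytotoxicity after 18 hours at 37 degrees C. The cells were HepG2 CAGA-GFP in 1% FBS DMEM, stimulated with 500 pg/mL TGF-beta after compound addition. %Activity was normalised to no-cell wells (complete cell-killing) and DMSO (no toxicity), and curves were fitted and classified.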
The depositor's hits bear a star; i = inactive; ? = inconclusive; / = no result shown; [ ] = remark or other dose. Only some compounds are listed: those with a hit (about 17% of all), similar ones and a draw of the others. Calls come from the whole dose curve; as a rule, active = well fitted curve in the direction sought with a large enough effect; inconclusive = small, poorly fitted or top-dose-only effect, or another doubt; inactive = no such curve, though single readings can be large; an effect the other way counts as inactive or inconclusive. Potency is the fitted concentration of half-maximal effect.

SMILES | S2 tox | TDP1 cell CPT | TDP1 cell noCPT | TGFb SMAD3 inh | ATXN2 expr inh | HepG2 tox
CCOc1ccc2[nH]c(C(=O)N/N=C/c3cc(OC)c(OC)c(OC)c3)cc2c1 | i | ? | 16µM* | 1% | 2% | -15%
COc1ccc(S(=O)(=O)N(CCc2ccccc2)CC(=O)Nc2ccc(C)c(C)c2)cc1OC | i | 15µM* | 16µM* | -9% | ? | -10%
CCCS(=O)(=O)c1c(S(=O)(=O)CCC)c2cc(CC)ccn2c1C(=O)c1ccc(Cl)cc1 | i | 15µM* | -26% | 0% | 9% | -13%
CCc1c(C#N)c(SCc2c(C)noc2C)nc2c1C(=O)CC(C)(C)C2 | i | 26µM* | ? | ? | 3% | 2%
CN(Cc1ccccc1F)c1cc2c(c3c1ccn3C)C1CCC2C1 (stereo not drawn) | i | ? | 23µM* | -1% | 0% | -6%
CCC1Cc2[nH]c(=S)[nH]c(=O)c2C(c2ccc(F)cc2)O1 (stereo not drawn) | i | 7% | 10% | -8% | 13% | -43%
Nc1nonc1-n1nnc(C(=O)N/N=C/c2ccccc2)c1CN1CCc2ccccc21 | i | ? | ? | -7% | -19% | -5%
CCOc1ccc(N(CC)S(=O)(=O)N2CCCC(C(=O)Nc3ccc(NC(C)=O)cc3)C2)cc1 (stereo not drawn) | / | ? | ? | 1% | / | -16%
CCOC(=O)[C@H]1[C@H]2COc3ccc(Br)cc3[C@@H]2N2C(=O)CN(Cc3ccc(F)cc3)C(=O)[C@@]12C | ? | ? | 21µM* | ? | -12% | -4%
N#CC(C(=O)NC1CC1)c1nc2ccccc2nc1N1CCCC1 (stereo not drawn) | i | ? | ? | 19% | -12% | -8%
CCNc1ccccc(C(=O)/C=C/c2ccc3c(c2)OCO3)c1=O | i | 8.2µM* | 16µM* | ? | 7% | -26%
COc1cc2c(cc1OC)C(C)N(Cc1ccc3c(c1)OCO3)CC2 (stereo not drawn) | i | ? | 18µM* | -7% | -13% | -24%
Cc1ncoc1C(=O)N1CCOc2ccc(CN3CCN(c4ccccn4)CC3)cc2C1 | i | -7%[9.04 µM] | ? | / | / | /
O=c1c2ccccc2nc(/C=C/c2cc(Br)ccc2O)n1CCO | i | ? | 15µM* | ? | / | 13µM*
Cc1ccc(S(=O)(=O)Cc2cc(F)c([N+](=O)[O-])cc2[N+](=O)[O-])cc1 | ? | 3.7µM* | 2.9µM* | ? | ? | -101%
CCCn1c(SCC(=O)Nc2nnc(CC)s2)nnc1-c1ccncc1 | i | -6% | -6% | -7% | 18% | -3%
CC(C)(C)c1ccc(NC(=O)c2c(F)cccc2Cl)cc1 | i | 10µM* | 3.3µM* | 0% | 8% | -42%
CC(=NNC(=S)Nc1cccc(C)c1)c1ccccn1 | ? | 0.018µM* | 0.033µM* | ? | -57% | -2%
COCCNc1nc(-c2cc(F)ccc2C)c2sc(-c3ccccc3)cc2n1 | i | 26µM* | 15µM* | -1% | -15% | -29%
CCOc1ccccc1N1CC(C(=O)N2CCc3ccccc3C2)CC1=O (stereo not drawn) | i | 16µM* | 15µM* | 3% | -1% | 2%
CCOC(=O)c1cc(C#N)c(N2CCN(C(=O)c3cccc(C(F)(F)F)c3)CC2)nc1C(F)(F)F | i | ? | 15µM* | ? | -28% | -41%
Cc1ccccc1C1c2[nH]c3ccccc3c2C[C@H]2C(=O)N(C3CC3)CC(=O)N12 (stereo partly drawn) | ? | ? | ? | 1% | -14% | 7%
COc1ccc(C2CC(=O)c3cnc4c(-c5ccc(F)cc5)c(C)nn4c3C2)cc1OC (stereo not drawn) | i | 4% | -5% | 4% | 5% | -32%
COC1CCC(C(=O)c2ccc3nc4c(cc3c2)CCCO4)CC1 (stereo not drawn) | / | / | / | / | 31µM* | /
CCc1ccccc1NC(=O)CN1CCN(C(=O)CCC(=O)N2CCC(c3ccccc3)=N2)CC1 | i | 15µM* | 26µM* | -23% | -8% | -15%
CCOC(=O)N1CCc2c(sc(NCc3sccc3C)c2C(=O)Nc2cc(Cl)ccc2OC)C1 | i | -24% | ? | -21% | 11% | -3%
